Laboratory results: the supplement of paper PMC4466140

B1: unnamed (peptide)
chain: RLPAPPPPPRRGPAP

Target: AgAbp1
Assay: SPOT peptide array binding signal intensity (averaged, normalized) (arbitrary units (background-subtracted, floor 0; scale differs between SH3 domains)); higher = stronger binding of the SH3 domain to the peptide
Protocol: (§1)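 GST-tagged SH3 domains from S. cerevisiae (Sc), A. gossypii (Ag), C. albicans (Ca) and S. pombe (Sp) were incubated at 10 ug/ml overnight at 4 C on cellulose SPOT membranes carrying 292 synthetic 15-mer peptides mined from the S. cerevisiae proteome (cysteines replaced by serines). Binding was detected with anti-GST antibody, HRP secondary and chemiluminescence, quantified with Genespotter, and reported as normalized spot intensities averaged over biological replicates.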

Binder	SPOT peptide array binding signal intensity
B1	51.5

Target: AgBbc1
Assay: as above
Protocol: as §1

Binder	SPOT peptide array binding signal intensity
B1	909

Target: AgBem1-D1
Assay: as above
Protocol: as §1

Binder	SPOT peptide array binding signal intensity
B1	140

Target: AgBzz1-D1
Assay: as above
Protocol: as §1

Binder	SPOT peptide array binding signal intensity
B1	624

Target: AgBzz1-D2
Assay: as above
Protocol: as §1

Binder	SPOT peptide array binding signal intensity
B1	154

Target: AgCyk3
Assay: as above
Protocol: as §1

Binder	SPOT peptide array binding signal intensity
B1	3

Target: AgFus1
Assay: as above
Protocol: as §1

Binder	SPOT peptide array binding signal intensity
B1	6

Target: AgHof1
Assay: as above
Protocol: as §1

Binder	SPOT peptide array binding signal intensity
B1	112

Target: AgHse1
Assay: as above
Protocol: as §1

Binder	SPOT peptide array binding signal intensity
B1	28.5

Target: AgLsb1
Assay: as above
Protocol: as §1

Binder	SPOT peptide array binding signal intensity
B1	5.25

Target: AgLsb4
Assay: as above
Protocol: as §1

Binder	SPOT peptide array binding signal intensity
B1	412

Target: AgMyo5
Assay: as above
Protocol: as §1

Binder	SPOT peptide array binding signal intensity
B1	550

Target: AgNbp2
Assay: as above
Protocol: as §1

Binder	SPOT peptide array binding signal intensity
B1	7.5

Target: AgRvs167
Assay: as above
Protocol: as §1

Binder	SPOT peptide array binding signal intensity
B1	123

Target: AgSho1
Assay: as above
Protocol: as §1

Binder	SPOT peptide array binding signal intensity
B1	4

Target: AgSla1-D1-D2
Assay: as above
Protocol: as §1

Binder	SPOT peptide array binding signal intensity
B1	5

Target: AgSla1-D3
Assay: as above
Protocol: as §1

Binder	SPOT peptide array binding signal intensity
B1	10

Target: CaAbp1-D1
Assay: as above
Protocol: as §1

Binder	SPOT peptide array binding signal intensity
B1	150

Target: CaAbp1-D2
Assay: as above
Protocol: as §1

Binder	SPOT peptide array binding signal intensity
B1	17

Target: CaBbc1
Assay: as above
Protocol: as §1

Binder	SPOT peptide array binding signal intensity
B1	770

Target: CaBem1-D1
Assay: as above
Protocol: as §1

Binder	SPOT peptide array binding signal intensity
B1	1820

Target: CaBzz1-D1
Assay: as above
Protocol: as §1

Binder	SPOT peptide array binding signal intensity
B1	3030

Target: CaBzz1-D2
Assay: as above
Protocol: as §1

Binder	SPOT peptide array binding signal intensity
B1	1540

Target: CaCyk3
Assay: as above
Protocol: as §1

Binder	SPOT peptide array binding signal intensity
B1	326

Target: CaFus1
Assay: as above
Protocol: as §1

Binder	SPOT peptide array binding signal intensity
B1	26.5

Target: CaHof1
Assay: as above
Protocol: as §1

Binder	SPOT peptide array binding signal intensity
B1	39

Target: CaHse1
Assay: as above
Protocol: as §1

Binder	SPOT peptide array binding signal intensity
B1	5.25

Target: CaLsb1
Assay: as above
Protocol: as §1

Binder	SPOT peptide array binding signal intensity
B1	≤ 0

Target: CaLsb4
Assay: as above
Protocol: as §1

Binder	SPOT peptide array binding signal intensity
B1	560

Target: CaMyo5
Assay: as above
Protocol: as §1

Binder	SPOT peptide array binding signal intensity
B1	19.5

Target: CaNbp2
Assay: as above
Protocol: as §1

Binder	SPOT peptide array binding signal intensity
B1	63.5

Target: CaRvs167
Assay: as above
Protocol: as §1

Binder	SPOT peptide array binding signal intensity
B1	223

Target: CaRvs167-3
Assay: as above
Protocol: as §1

Binder	SPOT peptide array binding signal intensity
B1	9.25

Target: CaSho1
Assay: as above
Protocol: as §1

Binder	SPOT peptide array binding signal intensity
B1	11

Target: CaSla1-D1-D2
Assay: as above
Protocol: as §1

Binder	SPOT peptide array binding signal intensity
B1	2140

Target: CaSla1-D3
Assay: as above
Protocol: as §1

Binder	SPOT peptide array binding signal intensity
B1	20.2

Target: ScAbp1
Assay: as above
Protocol: as §1

Binder	SPOT peptide array binding signal intensity
B1	53

Target: ScBbc1
Assay: as above
Protocol: as §1

Binder	SPOT peptide array binding signal intensity
B1	198

Target: ScBem1-D1
Assay: as above
Protocol: as §1

Binder	SPOT peptide array binding signal intensity
B1	3.5

Target: ScBzz1-D1
Assay: as above
Protocol: as §1

Binder	SPOT peptide array binding signal intensity
B1	222

Target: ScBzz1-D2
Assay: as above
Protocol: as §1

Binder	SPOT peptide array binding signal intensity
B1	47.5

Target: ScCyk3
Assay: as above
Protocol: as §1

Binder	SPOT peptide array binding signal intensity
B1	5

Target: ScFus1
Assay: as above
Protocol: as §1

Binder	SPOT peptide array binding signal intensity
B1	≤ 0

Target: ScHof1
Assay: as above
Protocol: as §1

Binder	SPOT peptide array binding signal intensity
B1	175

Target: ScHse1
Assay: as above
Protocol: as §1

Binder	SPOT peptide array binding signal intensity
B1	173

Target: ScLsb1
Assay: as above
Protocol: as §1

Binder	SPOT peptide array binding signal intensity
B1	27.2

Target: ScLsb2
Assay: as above
Protocol: as §1

Binder	SPOT peptide array binding signal intensity
B1	5.5

Target: ScLsb3
Assay: as above
Protocol: as §1

Binder	SPOT peptide array binding signal intensity
B1	832

Target: ScLsb4
Assay: as above
Protocol: as §1

Binder	SPOT peptide array binding signal intensity
B1	413

Target: ScMyo3
Assay: as above
Protocol: as §1

Binder	SPOT peptide array binding signal intensity
B1	881

Target: ScMyo5
Assay: as above
Protocol: as §1

Binder	SPOT peptide array binding signal intensity
B1	795

Target: ScNbp2
Assay: as above
Protocol: as §1

Binder	SPOT peptide array binding signal intensity
B1	30.5

Target: ScPex13
Assay: as above
Protocol: as §1

Binder	SPOT peptide array binding signal intensity
B1	502

Target: ScRvs167
Assay: as above
Protocol: as §1

Binder	SPOT peptide array binding signal intensity
B1	795

Target: ScSho1
Assay: as above
Protocol: as §1

Binder	SPOT peptide array binding signal intensity
B1	188

Target: ScSla1-D1-D2
Assay: as above
Protocol: as §1

Binder	SPOT peptide array binding signal intensity
B1	3480

Target: ScSla1-D3
Assay: as above
Protocol: as §1

Binder	SPOT peptide array binding signal intensity
B1	3.5

Target: SpAbp1-D1
Assay: as above
Protocol: as §1

Binder	SPOT peptide array binding signal intensity
B1	69

Target: SpBbc1
Assay: as above
Protocol: as §1

Binder	SPOT peptide array binding signal intensity
B1	20

Target: SpBzz1-D1
Assay: as above
Protocol: as §1

Binder	SPOT peptide array binding signal intensity
B1	4030

Target: SpBzz1-D2
Assay: as above
Protocol: as §1

Binder	SPOT peptide array binding signal intensity
B1	64.8

Target: SpCyk3
Assay: as above
Protocol: as §1

Binder	SPOT peptide array binding signal intensity
B1	57

Target: SpHof1
Assay: as above
Protocol: as §1

Binder	SPOT peptide array binding signal intensity
B1	115

Target: SpHof1-2
Assay: as above
Protocol: as §1

Binder	SPOT peptide array binding signal intensity
B1	166

Target: SpHof1-3
Assay: as above
Protocol: as §1

Binder	SPOT peptide array binding signal intensity
B1	1070

Target: SpHse1
Assay: as above
Protocol: as §1

Binder	SPOT peptide array binding signal intensity
B1	2.25

Target: SpLsb1
Assay: as above
Protocol: as §1

Binder	SPOT peptide array binding signal intensity
B1	12.2

Target: SpLsb4
Assay: as above
Protocol: as §1

Binder	SPOT peptide array binding signal intensity
B1	1800

Target: SpMyo1
Assay: as above
Protocol: as §1

Binder	SPOT peptide array binding signal intensity
B1	510

Target: SpNbp2
Assay: as above
Protocol: as §1

Binder	SPOT peptide array binding signal intensity
B1	12

Target: SpPex13
Assay: as above
Protocol: as §1

Binder	SPOT peptide array binding signal intensity
B1	≤ 0

Target: SpRvs167
Assay: as above
Protocol: as §1

Binder	SPOT peptide array binding signal intensity
B1	1170

Target: SpSla1-D1-D2
Assay: as above
Protocol: as §1

Binder	SPOT peptide array binding signal intensity
B1	339

Target: SpSla1-D3
Assay: as above
Protocol: as §1

Binder	SPOT peptide array binding signal intensity
B1	≤ 0
